# The whole screen tested about 96,000 compounds, of which about 200 (0.21%) were called active. The sample holds actives, similar compounds and a random draw of the others, so the mix is not that of the screen.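 The calls were made as follows: active = inhibition at 2 µM at or above a set limit, the screen mean plus 3 SD (cut at about 24% in these data); inactive = the rest.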
# Molecular target: Tyrosine-protein phosphatase non-receptor type 22 (Homo sapiens) (UniProt Q9Y2R2)
# Experiment: PTPN22 phosphatase inhibitors, primary screen, biochemical, DiFMUP fluorescence, 2 µM (AID 640);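 also: 0% = DMSO with enzyme and 100% = enzyme fully blocked by orthovanadate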
# Settings: recombinant LYP catalytic domain, at 2 µM, active compounds read high
# Chain of Tyrosine-protein phosphatase non-receptor type 22 (Homo sapiens) (Q9Y2R2 whole entry, looked up): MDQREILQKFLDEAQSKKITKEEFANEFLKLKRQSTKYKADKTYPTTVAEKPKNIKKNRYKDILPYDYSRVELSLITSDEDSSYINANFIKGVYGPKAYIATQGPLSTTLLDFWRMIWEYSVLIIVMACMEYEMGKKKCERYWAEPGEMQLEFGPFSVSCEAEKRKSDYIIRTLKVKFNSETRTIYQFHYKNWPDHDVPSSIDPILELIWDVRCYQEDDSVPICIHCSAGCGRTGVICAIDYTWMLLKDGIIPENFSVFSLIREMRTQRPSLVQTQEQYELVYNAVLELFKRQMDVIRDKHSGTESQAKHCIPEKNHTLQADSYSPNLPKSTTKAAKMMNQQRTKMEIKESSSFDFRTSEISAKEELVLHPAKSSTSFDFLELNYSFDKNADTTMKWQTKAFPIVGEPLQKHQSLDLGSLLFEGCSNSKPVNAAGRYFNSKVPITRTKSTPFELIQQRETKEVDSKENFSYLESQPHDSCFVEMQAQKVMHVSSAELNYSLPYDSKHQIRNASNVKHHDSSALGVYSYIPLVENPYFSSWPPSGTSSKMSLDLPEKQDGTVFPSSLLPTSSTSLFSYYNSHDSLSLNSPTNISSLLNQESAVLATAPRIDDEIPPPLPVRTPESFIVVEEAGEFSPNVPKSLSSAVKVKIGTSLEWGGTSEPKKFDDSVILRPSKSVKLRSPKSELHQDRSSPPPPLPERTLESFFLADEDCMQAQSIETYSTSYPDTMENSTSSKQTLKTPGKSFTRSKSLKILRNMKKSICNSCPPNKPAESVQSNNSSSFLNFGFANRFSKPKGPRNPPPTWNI
row,Structure (SMILES),inhibition
1,O=C(Nc1ccccc1C(=O)NCCCn1ccnc1)c1ccc(Cl)cc1Cl,4.3% (inactive)
2,Cc1cccc(NC(=O)N(Cc2cc3cc(C)cc(C)c3[nH]c2=O)CC2COCCO2)c1 (stereo not given),2.6% (inactive)
3,O=c1onc(-c2cccs2)n1Cc1ccccc1,6.3% (inactive)
4,CC(C)c1nc(-c2ccccn2)no1,4% (inactive)
5,COc1ccc(-c2noc(CSc3ccc(C)cc3)n2)cc1,6.7% (inactive)
6,O=C(CSc1nnc(-c2cccs2)n1Cc1ccccc1)N1CCc2ccccc2C1,-1.7% (inactive)
7,O=C(Nc1ccccc1[N+](=O)[O-])C1C(c2ccccc2)=C1c1ccccc1,-0.6% (inactive)
8,CCOC(=O)c1nc(C)n(-c2ccc(Cl)cc2Cl)n1,-1.3% (inactive)
9,Cc1ccccc1C(=O)N1CCC(C(=O)Nc2ccc(S(=O)(=O)N(C)C(C)C)cc2)CC1,3.5% (inactive)
10,c1ccc(-c2noc(-c3cccs3)n2)nc1,7.6% (inactive)
11,Cc1cc(Cl)c(S(=O)(=O)N(C)C)cc1OCC(N)=O,-3.7% (inactive)
12,O=C(Nc1cccc2ncccc12)C(Cl)(Cl)Cl,-4% (inactive)
13,CC(C)(C)C(=O)Nc1ccc(C(=O)N/N=C/c2ccccc2OC(=O)c2ccc(Cl)cc2Cl)cc1,13% (inactive)
14,CCN1C(=O)/C(=C2/Sc3ccc(OC)cc3N2C)SC1=Nc1ccc(C)cc1,-28% (inactive)
15,COc1cc(CNCc2cccs2)cc(Br)c1OC,1.7% (inactive)
16,Cc1ccc2oc(=O)c3cnn(CC(=O)N(Cc4ccco4)C4CCCCC4)c3c2c1,3.6% (inactive)
17,CCn1nc(C)c(NC(=O)/C=C/c2ccc(OC)c(COc3ccc(Br)cc3)c2)c1C,13.3% (inactive)
18,Cc1cc2c(cc1C)N(C(=O)CN1C(=O)c3ccccc3C1=O)C(C)(C)c1ssc(=S)c1-2,2.3% (inactive)
19,O=C(c1ccc(F)cc1)c1c[nH]c(C(=O)NCc2cccnc2)c1,-21.4% (inactive)
20,CCn1nccc1C(=O)Nc1ccc(Cl)c(Cl)c1,-0.3% (inactive)
21,Clc1ccc(C2=CSC3=Nc4cccc5cccc(c45)N23)cc1,13.9% (inactive)
22,C=CCN1C(=O)C(Cc2cccc(Cl)c2)S/C1=N/N=C/c1ccco1 (stereo not given),8.9% (inactive)
23,CN(C)c1nc(N)nc(CSc2ccccn2)n1,-6.7% (inactive)

row,Structure (SMILES),inhibition
1,Cc1nc2ccccc2n1C(=O)N1CCOCC1,1.2% (inactive)
2,CNc1nc(SC)nc(N(C#N)CC(=O)OC)n1,-3.4% (inactive)
3,CC(=O)Oc1ccc(C(C)=O)c2c1OCCO2,-11.9% (inactive)
4,COc1ccc2nc(SCC(=O)Nc3c(C)cc(C)cc3C)[nH]c2c1,-3.6% (inactive)
5,COc1ccc(CCN2C(=O)C3CC=C(C)CC3C2=O)cc1OC (stereo not given),3.1% (inactive)
6,c1ccc(-c2ccnc3nc(-n4cccc4)nn23)cc1,9.9% (inactive)
7,CCCCCCc1cc2cc(-c3nnc(-c4ccccc4)o3)c(=O)oc2cc1O,16% (inactive)
8,COc1ccc(NC(=O)CSc2nc(N)c(-c3ccccc3)c(=O)[nH]2)cc1,-3.5% (inactive)
9,COC(=O)CSc1nnc(-c2cccnc2)o1,4.2% (inactive)
10,Cc1ccc(Cl)cc1NC(=O)COC(=O)C1CCCCC1,-5.7% (inactive)
11,N#Cc1ccccc1CN1C(=O)S/C(=C/c2cccn2-c2cccc(C(=O)O)c2)C1=O,32.6% (active)
12,Cc1cc2cc3c(N)[nH]nc3nc2cc1C,-13.7% (inactive)
13,CCCCNCc1ccc(SC)cc1,-8.8% (inactive)
14,O=C(Nc1ccccc1)O/N=C1\CCCCC1c1ccc([N+](=O)[O-])cc1[N+](=O)[O-] (stereo not given),-11% (inactive)
15,CC(=O)NC1(c2cccc(F)c2)CCN(CC(=O)NC(C)C)CC1,-6.7% (inactive)
16,CCC(=O)NCCc1nc2ccccc2n1CC,-1% (inactive)
17,Cc1ccc(NC(=O)CSCC(=O)N2CCOCC2)cc1,-3.1% (inactive)
18,N#CC1=C(N)N(c2ccc(F)cc2)C(=O)C1,7% (inactive)
19,COc1cccc(NC(=O)CN2CCN(c3nc(-c4cccc(OC)c4)cs3)CC2)c1,8.7% (inactive)
20,CC(C)(C)c1ccc(C(=O)NCC(=O)OCN2C(=O)c3ccccc3C2=O)cc1,-8.4% (inactive)
21,O=Cc1c(N2CCN(c3cccc(Cl)c3)CC2)nc2ccccn2c1=O,-12.5% (inactive)
22,Cc1csc2ncc(C(=O)N(Cc3ccccc3)c3ccccn3)c(=O)n12,-3.8% (inactive)

# Source: PubChem BioAssay AID640 (Columbia University Molecular Screening Center, 2007)
